# Results as given in PubChem BioAssay (Tox21).
# Unmarked numbers belong to inactive results. Results filed as inconclusive are left out. Entries that show only a call come without a potency. The source made the active and inactive calls. Unless noted, calls come from the whole dose curve; as a rule, active = well fitted curve in the direction sought with a large enough effect in the repeat runs; inconclusive = weak or mixed curves; inactive = no such curve, though single readings can be large; an effect the other way counts as inactive or inconclusive.
# Tests used:
# [1] = target: Thyrotropin receptor (Homo sapiens) (UniProt P16473); assay: qHTS assay to identify small molecule antagonists of the thyroid stimulating hormone receptor (TSHR) signaling pathway (AID 1259385; calls by dose curve; note: nearly all actives have a fitted effect of over 20% in size)
# Chain of Thyrotropin receptor (Homo sapiens) (P16473 whole entry, looked up): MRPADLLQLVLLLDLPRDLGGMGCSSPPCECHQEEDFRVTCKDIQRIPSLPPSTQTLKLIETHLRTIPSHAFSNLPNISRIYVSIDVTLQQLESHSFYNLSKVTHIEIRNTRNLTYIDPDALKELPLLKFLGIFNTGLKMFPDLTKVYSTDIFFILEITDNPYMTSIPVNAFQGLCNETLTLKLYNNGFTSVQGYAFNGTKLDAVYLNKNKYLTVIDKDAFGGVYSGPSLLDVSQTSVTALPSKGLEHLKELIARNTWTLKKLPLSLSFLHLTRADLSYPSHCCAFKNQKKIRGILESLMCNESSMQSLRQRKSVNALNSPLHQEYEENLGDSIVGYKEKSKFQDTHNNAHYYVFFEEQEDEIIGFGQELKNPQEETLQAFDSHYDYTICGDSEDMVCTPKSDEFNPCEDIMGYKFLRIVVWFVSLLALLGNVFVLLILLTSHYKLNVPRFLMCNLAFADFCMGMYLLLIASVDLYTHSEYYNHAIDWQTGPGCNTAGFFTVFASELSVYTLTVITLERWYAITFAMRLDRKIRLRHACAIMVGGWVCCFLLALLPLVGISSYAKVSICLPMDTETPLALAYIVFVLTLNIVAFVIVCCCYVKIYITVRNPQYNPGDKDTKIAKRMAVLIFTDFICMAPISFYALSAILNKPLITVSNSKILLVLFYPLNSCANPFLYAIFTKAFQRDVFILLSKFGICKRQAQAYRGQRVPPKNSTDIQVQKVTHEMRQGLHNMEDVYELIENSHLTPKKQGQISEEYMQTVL
# How it was run: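 Antagonist mode: compound-treated TSHR-expressing HEK293 cells were stimulated with 1.5 ng/mL TSH (final) in presence of Ro20-1724 for 30 min at RT. HTRF cAMP detection after 1 h; each compound tested at 15 concentrations, triplicate.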
# [2] = qHTS assay to identify small molecule agonists of the estrogen receptor alpha (ER-alpha) signaling pathway in the presence of an antagonist - cell viability counter screen (AID 1259386);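 note: series mostly up to about 92 µM; cells exposed to compounds for 22 h at 37 °C before the viability read; nearly all actives have a fitted effect of over 30% in size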
# How it was run: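 In this counter screen, compound effects on VM7Luc4E2 viability were tested in the presence of the antagonist ICI-182,780 at 10.0nM final. Compounds were dosed at 15 concentrations, exposure lasted 22hr, and the CellTiter-Fluor signal was read.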
# [3] = target: Progesterone receptor (Homo sapiens) (UniProt P06401); assay: qHTS assay to identify small molecule agonists of the progesterone receptor (PR) signaling pathway (AID 1346784; calls by dose curve; note: nearly all actives have a fitted effect of over 30% in size)
# Chain of Progesterone receptor (Homo sapiens) (P06401 whole entry, looked up): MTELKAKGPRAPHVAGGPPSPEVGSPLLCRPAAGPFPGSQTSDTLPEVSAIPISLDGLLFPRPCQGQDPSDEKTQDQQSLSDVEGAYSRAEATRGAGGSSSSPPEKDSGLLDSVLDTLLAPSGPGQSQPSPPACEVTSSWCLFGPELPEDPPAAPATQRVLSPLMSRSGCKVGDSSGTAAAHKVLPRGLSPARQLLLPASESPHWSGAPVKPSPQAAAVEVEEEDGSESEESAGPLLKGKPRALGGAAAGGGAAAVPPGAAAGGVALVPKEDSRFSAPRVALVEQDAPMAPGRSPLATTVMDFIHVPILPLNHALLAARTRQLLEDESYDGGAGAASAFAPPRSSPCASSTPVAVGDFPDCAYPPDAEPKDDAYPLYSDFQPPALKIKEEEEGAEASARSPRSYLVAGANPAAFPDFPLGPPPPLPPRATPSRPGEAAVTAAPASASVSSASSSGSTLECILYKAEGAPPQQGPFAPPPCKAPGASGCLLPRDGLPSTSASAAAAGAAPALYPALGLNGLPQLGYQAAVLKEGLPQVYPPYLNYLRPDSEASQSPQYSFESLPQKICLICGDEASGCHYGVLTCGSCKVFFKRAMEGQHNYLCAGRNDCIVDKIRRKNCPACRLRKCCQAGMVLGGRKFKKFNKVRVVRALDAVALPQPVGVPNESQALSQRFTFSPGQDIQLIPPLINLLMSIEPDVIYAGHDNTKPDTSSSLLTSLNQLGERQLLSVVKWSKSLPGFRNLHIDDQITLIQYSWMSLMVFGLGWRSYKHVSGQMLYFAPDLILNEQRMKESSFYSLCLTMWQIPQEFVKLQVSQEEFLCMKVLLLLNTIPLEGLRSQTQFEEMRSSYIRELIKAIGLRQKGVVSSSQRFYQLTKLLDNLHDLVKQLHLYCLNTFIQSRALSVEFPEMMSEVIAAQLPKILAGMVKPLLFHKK
# How it was run: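 PR-UAS-bla HEK 293T cells (beta-lactamase reporter under UAS) in 2% charcoal-stripped FBS, dosed with 23 nL compound after 6 hr, incubated 16hr at 37C. LiveBLAzer B/G FRET substrate added, fluorescence read after 2 hours.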
# [4] = target: Progesterone receptor (Homo sapiens) (UniProt P06401); assay: qHTS assay to identify small molecule antagonists of the progesterone receptor (PR) signaling pathway (AID 1346795; active = well fitted inhibition curve with a large enough effect in the signal ratio in the repeat runs, not every such curve was filed as active; the % refers to the signal ratio)
# How it was run: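 PR-UAS-bla HEK293T cells with beta-lactamase reporter under UAS control, in 2% charcoal-stripped FBS, treated with compounds plus 1 nM promegestone (R5020, final) for 16 hr at 37C. Read-out: FRET beta-lactamase substrate fluorescence after 2 hr at room temperature.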
# [5] = qHTS assay to identify small molecule antagonists of the progesterone receptor (PR) signaling pathway - cell viability counter screen (AID 1346798); note: series mostly up to about 92 µM; nearly all actives have a fitted effect of over 50% in size
# How it was run: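 PR-UAS-bla HEK293T cells, 3,000/well in 2% charcoal-stripped FBS medium, dosed with compounds plus R5020 agonist and incubated 16 h at 37C. Viability then measured in the same wells by CellTiter-Glo luminescence after 30 min at RT.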
# [6] = qHTS assay to identify small molecule agonists of the progesterone receptor (PR) signaling pathway - cell viability counter screen (AID 1346799; calls by dose curve; note: nearly all actives have a fitted effect of over 45% in size)
# How it was run: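 Counter screen in the PR-UAS-bla HEK293T wells (2% charcoal-stripped FBS, 16 h compound exposure at 37 C) after the bla read. CellTiter-Glo added, 30 min at room temperature, luminescence read as cell viability.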
# [7] = target: Thyrotropin-releasing hormone receptor (Homo sapiens) (UniProt P34981); assay: qHTS assay to identify small molecule agonists of the thyrotropin-releasing hormone receptor (TRHR) signaling pathway (AID 1346891; calls by dose curve; note: series mostly up to about 58 µM)
# Chain of Thyrotropin-releasing hormone receptor (Homo sapiens) (P34981 whole entry, looked up): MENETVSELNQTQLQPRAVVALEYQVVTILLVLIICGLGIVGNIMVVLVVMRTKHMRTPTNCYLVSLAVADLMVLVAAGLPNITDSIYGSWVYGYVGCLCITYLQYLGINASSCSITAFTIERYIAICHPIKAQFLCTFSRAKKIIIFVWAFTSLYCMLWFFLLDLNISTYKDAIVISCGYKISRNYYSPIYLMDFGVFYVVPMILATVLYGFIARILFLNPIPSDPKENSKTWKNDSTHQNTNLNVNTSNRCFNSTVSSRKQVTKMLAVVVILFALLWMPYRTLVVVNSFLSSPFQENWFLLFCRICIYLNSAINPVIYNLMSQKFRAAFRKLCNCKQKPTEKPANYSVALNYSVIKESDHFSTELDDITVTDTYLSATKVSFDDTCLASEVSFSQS
# How it was run: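 HEK293 cells expressing TRHR plated 18 h at 37 C/5% CO2, calcium dye-loaded 2 h at 37 C, then compound added (agonist mode); kinetic calcium fluorescence read 3 min at 1 s intervals; 15 concentrations in triplicate.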
# [8] = Human pregnane X receptor (PXR) small molecule agonists, qHTS cell viability counter screen (AID 1346977); note: nearly all actives have a fitted effect of over 50% in size
# How it was run: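 PXR-Luc HepG2 cells (2,000/well, 5% charcoal-stripped FBS) preincubated 5 hr, then exposed to compounds 24 hr at 37 C. Viability read in the same wells by CellTiter-Fluor fluorescence, reagent added at 23 hr, 1 hr incubation.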
# [9] = Caspase-3/7 induction in HepG2 cells by small molecules, qHTS assay (AID 1346978); note: nearly all actives have a fitted effect of over 15% in size
# How it was run: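 Caspase-3/7 induction was measured by Caspase-Glo 3/7 luminescence (30 min, room temperature) after a 17 hr compound exposure of wild-type HepG2 cells seeded at 2,000 per well and pre-incubated 5 hr.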
# [10] = Caspase-3/7 induction in CHO-K1 cells by small molecules, qHTS assay (AID 1346980); note: nearly all actives have a fitted effect of over 15% in size
# How it was run: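 Luminescent Caspase-Glo 3/7 read (30min, room temperature) quantified apoptosis induction. Cells were wild-type CHO-K1, treated with compound for 17hr at 37 C and 5% CO2.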
# [11] = Caspase-3/7 induction in HepG2 cells by small molecules, qHTS cell viability counter screen (AID 1346981); note: series mostly up to about 92 µM; nearly all actives have a fitted effect of over 30% in size
# How it was run: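 In this quantitative HTS counter screen, compounds delivered in DMSO were left on unmodified HepG2 cells for 16 hr at 37 C. Viability was then determined fluorometrically with CellTiter-Fluor, in parallel with caspase-3/7 induction in the same wells.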
# [12] = target: Nuclear receptor subfamily 1 group I member 2 (Homo sapiens) (UniProt O75469); assay: Human pregnane X receptor (PXR) small molecule agonists, qHTS assay (AID 1346982); note: nearly all actives have a fitted effect of over 35% in size; note: potency is the fitted concentration of half-maximal effect
# Chain of Nuclear receptor subfamily 1 group I member 2 (Homo sapiens) (O75469 whole entry, looked up): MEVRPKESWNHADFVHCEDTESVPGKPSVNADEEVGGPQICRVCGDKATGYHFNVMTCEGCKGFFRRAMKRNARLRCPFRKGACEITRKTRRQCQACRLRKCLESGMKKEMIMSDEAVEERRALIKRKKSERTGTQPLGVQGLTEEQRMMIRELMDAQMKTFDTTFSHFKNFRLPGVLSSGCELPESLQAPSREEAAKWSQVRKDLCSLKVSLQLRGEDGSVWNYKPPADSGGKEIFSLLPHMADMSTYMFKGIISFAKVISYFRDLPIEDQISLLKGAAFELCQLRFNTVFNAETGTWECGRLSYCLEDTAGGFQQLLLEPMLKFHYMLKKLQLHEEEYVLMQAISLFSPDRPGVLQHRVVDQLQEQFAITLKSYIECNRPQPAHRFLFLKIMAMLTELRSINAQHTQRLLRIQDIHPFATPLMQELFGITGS
# How it was run: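 Reporter HepG2 cells expressing PXR-Luc are cultured in charcoal-stripped FBS (5%), treated with compounds for 24 hr at 37 C, and assayed by ONE-Glo luminescence after 30 min at room temperature.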
# [13] = qHTS assay to identify small molecule antagonists of the TGF-beta/Smad signaling pathway - cell viability counter screen (AID 1346824); note: nearly all actives have a fitted effect of over 50% in size
# How it was run: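 Cytotoxicity counter-screen run in the same wells as the beta-lactamase Smad reporter read: CellTiter-Glo luminescence after 30 min at room temperature. HEK 293T SBE-bla cells had 5 hr compound exposure at 37 C with TGF-beta1 (0.25 ng/mL stock).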
# [14] = qHTS assay to identify small molecule agonists of the TGF-beta/Smad signaling pathway (AID 1346859; active = well fitted activation curve with a large enough effect in the signal ratio in the repeat runs, not every such curve was filed as active; the % refers to the signal ratio; note: series mostly up to about 77 µM)
# How it was run: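 SBE-bla HEK293T cells plated overnight, then compound exposure for 5 h at 37 C. Beta-lactamase reporter read with LiveBLAzer B/G FRET substrate after 2 h at room temperature, fluorescence at 405 nm excitation, 460/530 nm emission.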
# [15] = target: Thyrotropin-releasing hormone receptor (Homo sapiens) (UniProt P34981); assay: qHTS assay to identify small molecule antagonists of the thyrotropin-releasing hormone receptor (TRHR) signaling pathway (AID 1346877; active = well fitted inhibition curve with a large enough effect in the repeat runs, not every such curve was filed as active; note: series mostly up to about 51 µM)
# How it was run: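 Kinetic fluorescence (3 min, 1 s resolution) following stimulation with TRH at 1 nM final; HEK293 cells bearing human TRHR; 5 min compound preincubation at RT; concentration-response over 15 points, triplicates.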
# [16] = Caspase-3/7 induction in CHO-K1 cells by small molecules, qHTS cell viability counter screen (AID 1346979); note: nearly all actives have a fitted effect of over 35% in size
# How it was run: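 Wild-type CHO-K1 cells (1,500/well) treated with compound after 5 h plating; after 16 h at 37C, viability read as CellTiter-Fluor fluorescence following 1 h reagent incubation, in the same wells as the caspase read.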
# [17] = qHTS assay to identify small molecule agonists of the TGF-beta/Smad signaling pathway - cell viability counter screen (AID 1346829); note: top concentration of the series differs between compounds; nearly all actives have a fitted effect of over 45% in size
# How it was run: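 Tox21 qHTS format: SBE-bla HEK 293T cells treated with DMSO-dissolved compounds for 5 hr; CellTiter-Glo luminescence after 30 min at room temperature.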
# [18] = target: Nuclear receptor subfamily 1 group I member 2 (Rattus norvegicus) (UniProt Q9R1A7); assay: Rat pregnane X receptor (rPXR) activation by small molecules, qHTS assay (AID 1346983); details: rPXR luciferase reporter cells, One-Glo luminescence, 24 h; max activation: stronger effect = higher value; note: nearly all actives have a fitted effect of over 20% in size
# Chain of Nuclear receptor subfamily 1 group I member 2 (Rattus norvegicus) (Q9R1A7 whole entry, looked up): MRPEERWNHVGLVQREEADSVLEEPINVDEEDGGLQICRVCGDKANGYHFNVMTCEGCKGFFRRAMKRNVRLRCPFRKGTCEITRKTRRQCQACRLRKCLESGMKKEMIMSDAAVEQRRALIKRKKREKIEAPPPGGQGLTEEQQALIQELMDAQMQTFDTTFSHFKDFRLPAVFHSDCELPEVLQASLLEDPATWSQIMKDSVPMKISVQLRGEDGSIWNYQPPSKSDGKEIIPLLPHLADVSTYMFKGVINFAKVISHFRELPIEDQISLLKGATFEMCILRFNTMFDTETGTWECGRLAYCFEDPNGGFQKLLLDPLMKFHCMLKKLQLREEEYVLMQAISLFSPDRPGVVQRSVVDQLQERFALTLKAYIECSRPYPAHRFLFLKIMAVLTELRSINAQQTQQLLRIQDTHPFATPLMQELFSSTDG
# How it was run: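 Luminescent readout (One-Glo luciferase, 30 min room temperature) followed 24 hr compound treatment at 37 C of rPXR cells plated 2,000 per well and preincubated 5hr; qHTS format with compounds delivered in DMSO.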
# [19] = target: Nuclear receptor subfamily 1 group I member 2 (Homo sapiens) (UniProt O75469); assay: CYP3A4 induction through human pregnane X receptor (PXR) by small molecules, qHTS assay (AID 1346984); note: nearly all actives have a fitted effect of over 40% in size
# How it was run: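 Induction measured in HepG2-based DPX-2 cells co-expressing human PXR and a CYP3A4 promoter-driven luciferase. After a 24-hour compound exposure, cells received CYP3A4 luciferin substrate at 3uM final for 3 hours, and light output was then recorded.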
# [20] = target: Nuclear receptor subfamily 1 group I member 2 (Homo sapiens) (UniProt O75469); assay: Human pregnane X receptor (PXR) activation by small molecules, qHTS assay (AID 1346985); note: nearly all actives have a fitted effect of over 40% in size
# How it was run: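 DPX-2 cells (HepG2 co-transfected with a PXR response element and a CYP3A4-promoter luciferase construct) were seeded at 2,000 per well, rested 5 hr at 37C, then exposed to DMSO-dissolved compounds for 24 hr. Activation was read as luciferase luminescence.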
Compound,Potency [1],Potency [2],Potency [3],Potency [4],Potency [5],Potency [6],outcome [7],Potency [8],Potency [9],Potency [10],Potency [11],Potency [12],outcome [13],outcome [14],outcome [15],Potency [16],outcome [17],max activation [18] [%],Potency [19],Potency [20]
CCCOC(C)=O,inactive,inactive,inactive,inactive,inactive,inactive,inactive,inactive,inactive,inactive,inactive,inactive,,,,,,,,
O=C(O)COCC(=O)O,inactive,inactive,inactive,inactive,inactive,,inactive,inactive,,inactive,inactive,inactive,inactive,inactive,inactive,inactive,,,,
Cc1ccc2ccccc2c1[N+](=O)[O-],inactive,inactive,inactive,inactive,,inactive,inactive,inactive,,inactive,inactive,,inactive,inactive,,inactive,inactive,,,
CCCCCCCCCCCCN1CCOCC1,inactive,inactive,inactive,inactive,inactive,inactive,inactive,inactive,inactive,inactive,inactive,inactive,,inactive,inactive,inactive,,,,
O=C1OC(=O)C2CC=CCC12 (centres undefined),inactive,inactive,inactive,inactive,,inactive,inactive,inactive,inactive,,,inactive,inactive,,inactive,inactive,,,,
Cc1cc(N)n(-c2ccccc2)n1,inactive,inactive,inactive,inactive,inactive,inactive,inactive,inactive,inactive,inactive,inactive,,,,inactive,inactive,inactive,,,
CC(COc1ccccc1)NC(C)C(O)c1ccc(O)cc1 (centres undefined),inactive,inactive,inactive,inactive,,inactive,inactive,,,inactive,inactive,23.7 µM (active),,inactive,inactive,inactive,inactive,3.54,inactive,inactive
CCCCCCCCCCCCSCCOCCO,inactive,inactive,inactive,inactive,,inactive,inactive,inactive,,,inactive,,inactive,,inactive,inactive,inactive,-0.35,inactive,inactive
O=C(O)c1cc(C(=O)O)cc([N+](=O)[O-])c1,inactive,inactive,inactive,inactive,,inactive,inactive,inactive,inactive,inactive,inactive,inactive,inactive,,,inactive,inactive,,,
Sc1nc(S)nc(S)n1,inactive,inactive,inactive,inactive,,inactive,inactive,inactive,,,inactive,inactive,inactive,inactive,inactive,inactive,inactive,,,
